Records with an inconclusive call do not appear. Activity calls are given as the source filed them. How the source made its calls: active means hit-call score of the fitted dose curve at least 0.9, where 1 is the maximum; inconclusive means response in the unintended direction; inactive means score below 0.9.

Sequence of human Opioid Receptor Delta 1 (Opiate D1), OPRD1 (gene 4985) (P41143 whole entry, looked up): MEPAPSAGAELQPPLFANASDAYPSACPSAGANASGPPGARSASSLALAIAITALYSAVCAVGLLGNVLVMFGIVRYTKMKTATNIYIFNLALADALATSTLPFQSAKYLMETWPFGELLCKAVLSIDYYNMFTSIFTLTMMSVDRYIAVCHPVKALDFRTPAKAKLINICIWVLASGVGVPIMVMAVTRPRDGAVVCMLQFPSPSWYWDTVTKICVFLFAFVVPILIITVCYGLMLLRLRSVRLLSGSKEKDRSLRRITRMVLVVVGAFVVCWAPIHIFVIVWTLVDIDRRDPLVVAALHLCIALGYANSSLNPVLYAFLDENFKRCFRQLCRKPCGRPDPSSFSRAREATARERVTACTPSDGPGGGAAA

The assay concerns the target human Opioid Receptor Delta 1 (Opiate D1), OPRD1 (gene 4985) (UniProt P41143). Kind of assay: NVS_GPCR_hOpiate_D1: NovaScreen (NVS) G Protein-Coupled Receptor Assay for human Opioid Receptor Delta 1 (Opiate D1) (AID 2283280). In outline: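 Radioligand displacement on membranes from CHO cells expressing the receptor, read by filter scintillation counting 1 h after dosing. Duplicate single-point screen at 25 uM, then concentration series for actives; loss of signal versus DMSO.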
Consider `CCCCN(CCCC)SN(C)C(=O)Oc1cccc2c1OC(C)(C)C2`, for which the call was inactive. To `O=C(O)C1C(C(=O)O)C2(Cl)C(Cl)=C(Cl)C1(Cl)C2(Cl)Cl` (stereo not given) belongs “inactive”. On to `CC(C)(C)OOC(C)(C)C`, for which the call was inactive. To `ClC1=C(Cl)C2(Cl)C3C(Cl)C(Cl)CC3C1(Cl)C2(Cl)Cl` (stereo not given) belongs “inactive”. To `CSC(C)(C)C=NO` belongs “inactive”.

For the origin of these results see PubChem BioAssay (EPA / NIEHS).
